# Source: PubChem BioAssay (NCATS)
# Records with an inconclusive call do not appear. Values without a mark were called inactive. Active and inactive are the calls of the source. Calls follow the shape of the dose curve; as a rule, active = well fitted cell-killing curve with a large enough effect; inconclusive = small, poorly fitted or top-dose-only effect; inactive = flat fitted curve, though single readings scatter. Numbered stars: 1 amine (or outer) side, 2 acyl side, 3 side chain; on linkers, the order of the positions; unused ones are H or OH. Bridge positions count the residues as written; N and C are the ends. Square brackets hold non-standard residues; d marks the D form. Peptide text beside a SMILES is read from it. I, II: the chains in the order shown. Actinocin(9to1) = Cc1c2oc3c(C)ccc(C(=O)[*:1])c3nc-2c(C(=O)[*:2])c(N)c1=O; NMeV = CN[CH](C(=O)O)C(C)C; Sar = CNCC(=O)O
# Experiment: Cellular viability qHTS for adrenocortical cancer (ACC) cell line NCI-H295R (AID 1963990); also: nearly all actives have a fitted effect of over 60% in size
# Settings: CellTiter-Glo ATP luminescence, 48 h; series mostly up to 46.1 µM; activity change, negative = viability loss: at the top concentration
# From the text: PI: Naris Nilubol, MD Surgical Oncology Program, National Cancer Institute (NCI) National Institute of Health (NIH), Bethesda, Maryland Adrenocortical cancer (ACC) is a rare malignancy with poor survival outcomes and few treatment options. Currently, mitotane is the only FDA-approved therapy for ACC. Although adjuvant radiation therapy is rarely utilized, it has the potential to improve survival in select cases. Through a quantitative high-throughput drug screen (qHTS), we identified auranofin (AF), a thioredoxin reductase (TXNRD) inhibitor, as a promising candidate drug. This study aims to evaluate whether AF can enhance the efficacy of radiation therapy in the treatment of ACC. Two human ACC cell lines, SW-13 and NCI-H295R, were screened using the National Center for Advancing Translational Sciences (NCATS) Pharmaceutical Collection (NPC) and the Mechanism Interrogation PlatE (MIPE) library (~4,991 compounds). CellTiter-Glo (Cat # G7570, Promega, Madison, WI) was utilized to measure cell viability. Described herein are the results of the corresponding viability assay.
# PROTOCOL TABLE (as described by Inglese J, Shamu CE and Guy RK. 2007) SEQUENCE No. (e.g., 1, 2, 3, etc.); […] (e.g., Cells, Incubation, Reagent, etc.); VALUE; DESCRIPTION. 1; Cells; 5 uL; white, solid-bottom, 1536-well tissue-culture treated plates. 2; Time; overnight culture at 37C with 5% CO2. 3; Compounds and control; 23 nL; Kalypsis pin tool (Wako USA) equipped with a 1536-well pin head to transfer to the assay plates. 4; Time; 48 hours; 37C with 5% CO2. 5; Reagent; 4 uL; CellTiter-Glo luminescent substrate mix. 6; Time; 20 min at room temperature. 7; Detection; Luminescence; ViewLux plate reader NOTES (numbers refer to Sequence numbers above) 1. NCI-H295R cells were harvested from a T175 flask and resuspended in ITS-supplemented DMEM serum-free medium at a concentration of 300 000 cells/mL. Then 5 uL of resuspended cells were dispensed into each well of white, solid-bottom, 1536-well tissue-culture-treated plates using a multidrop combi dispenser. The plates were covered with stainless steel gasket lids. 2-3. The plates were cultured overnight at 37C with 5% CO2. Twenty-three nL of compounds (eight selected concentrations from the NPC / MIPE) or positive control (10 mM stock of bortezomib) in DMSO was transferred to each well of the assay plate using a pin tool (Kalypsys, San Diego, CA, USA). The final concentration of the compounds in the 5 uL assay volume ranged from 0.5 nM to 46 uM. 4-6. After 48 hours of incubation at 37C and 5% CO2, 4 uL of CellTilter-Glo luminescent substrate mix (Promega, Madison, WI, USA) was added to each well. Then the plates were incubated for 20 minutes at room temperature. 7. After incubation, luminescence was measured using a ViewLux plate reader (PerkinElmer, Waltham, MA, USA) with a clear filter was used to measure the number of metabolically competent cells. To determine compound activity in the qHTS assay, the titration-response data for each sample was plotted and modeled by a four-parameter logistic fit yielding IC50 and efficacy (maximal response) values. Raw plate reads for each titration point were normalized relative to positive control ([…], 100% inhibition) and DMSO-only wells (basal, 0%). REFERENCES: Inglese J, Shamu CE and Guy RK, Reporting data from high throughput screening of small molecule libraries, Nature Chemical Biology, 2007, 3(8): 438-441. doi.org/10.1038/nchembio0807-438.
Structure (SMILES),Potency,"activity change, negative = viability loss"
CNNCc1ccc(C(=O)NC(C)C)cc1,inactive,
c1ccc2c(c1)CCc1ccccc1N2,,-22.7%
O=C(NCc1cccc(O)c1)Nc1nc(-c2ccncc2)cs1,,-22.5%
COc1cc(C(=S)N2CCOCC2)ccc1O,,-27.2%
CCCCc1nc2cc(/C=C/C(=O)NO)ccc2n1CCN(CC)CC,0.708 µM (active),
NS(=O)(=O)c1ccc(Cl)c(S(N)(=O)=O)c1,,14.8%
CCc1cc(C(N)=O)ccc1-n1nc(C(C)C)c2c(-n3cnc(-c4cnn(C)c4)c3)ccnc21,7.94 µM (active),
Cc1ccc2c(Br)cc(Br)c(O)c2n1,1.64 µM (active),
CCNC(=O)Nc1ccc(-c2nc3c(c(N4CCOC[C@@H]4C)n2)CCN(C2COC2)C3)cc1,3.55 µM (active),
COc1ccc2cc3[n+](cc2c1OC)CCc1cc2c(cc1-3)OCO2,inactive,
NCCNCCNCCNCCN,,1% [at 9.17 µM]
"Cc1c2oc3c(C)ccc(C(=O)NC4C(=O)NC(C(C)C)C(=O)N5CCCC5C(=O)N(C)CC(=O)N(C)C(C(C)C)C(=O)OC4C)c3nc-2c(C(=O)NC2C(=O)NC(C(C)C)C(=O)N3CCCC3C(=O)N(C)CC(=O)N(C)C(C(C)C)C(=O)OC2C)c(N)c1=O (stereo not given) (I: TVP[Sar][NMeV] / II: TVP[Sar][NMeV]; ester I:1-I:C, II:1-II:C; linker I:N-II:N via Actinocin(9to1); configuration not given here)",0.802 µM (active),
COc1ccc(S(=O)(=O)N[C@@H](CNc2nc(C)nc(N3CCC(c4ccc5c(n4)NCCC5)CC3)c2C)C(=O)O)cc1,,-17.7%
Nc1ccc(S(=O)(=O)Nc2ccccc2)cc1,,-8.36%
Cc1ccc(C(C)C)c(O)c1,,-3.67%
OCc1ccccc1O[C@@H]1O[C@H](CO)[C@@H](O)[C@H](O)[C@H]1O,,-7.58%
COc1ccccc1OCC(O)CN1CCN(CC(=O)Nc2c(C)cccc2C)CC1 (stereo not given),inactive,
Nc1ncnc2nc(-c3ccc(N4CCOCC4)nc3)cc(-c3cccc(Br)c3)c12,,-12.3%
Cc1[nH]cnc1-c1ccc(Cl)cc1,,-19.2%
O=C(CCNNC(=O)c1ccncc1)NCc1ccccc1,,-0.248%

Structure (SMILES),Potency,"activity change, negative = viability loss"
Cn1cc(/C=C/C(=O)c2cccc(F)c2)cc1/C=C/C(=O)NO,,-24.6%
Nc1ccc(O)c(C(=O)O)c1,,-5.53%
Cc1oc(=O)oc1COC(=O)[C@@H]1N2C(=O)[C@@H](NC(=O)[C@H](N)c3ccccc3)[C@H]2SC1(C)C,,-22.4%
C[C@H](NC(=O)[C@@H](O)c1cc(F)cc(F)c1)C(=O)N[C@@H]1C(=O)N(C)c2ccccc2-c2ccccc21,,-0.629%
CC(C(C)N1CC(=O)NC(=O)C1)N1CC(=O)NC(=O)C1 (stereo not given),,-3.26%
C=C1C(=O)O[C@H]2C[C@H](C)C(/C=C/C(C)=O)=CC[C@H]12,7.94 µM (active),
CO[C@]12C[C@@H](COC(=O)c3cncc(Br)c3)CN(C)[C@@H]1Cc1cn(C)c3cccc2c13,,-21.6%
Cc1scc2c1N(C(=O)CN1CCN(C)CC1)c1ccccc1NC2=O,,12.8%
C[C@]12CCC3=C4CCC(=O)C=C4CC[C@H]3[C@@H]1CC[C@@]2(O)CC#N,,3.83%
CN(C(=O)CN(CCO)CC(=O)N(C)C(C)(C)Cc1ccccc1)C(C)(C)Cc1ccccc1,23.1 µM (active),
O=C1NC(=O)/C(=C/c2ccc(-c3ccc(F)cc3O)o2)S1,25.1 µM (active),
CCCCCCCC(=O)OCC(O)CO (stereo not given),,-16.6%
COc1ccccc1N1CCN(CCN(C(=O)C2CCCCC2)c2ccccn2)CC1,,-14.8%
C#CCN(C)CCCOc1ccc(Cl)cc1Cl,18.4 µM (active),
CCC1=C(C)CN(C(=O)NCCc2ccc(S(=O)(=O)NC(=O)NC3CCC(C)CC3)cc2)C1=O (stereo not given),,-20.3%
CCCCc1ccc(NS(=O)(=O)c2ccc(C)c(C(=O)N3CCN(c4cccc(C)c4C)CC3)c2)cc1,44.7 µM (active),
CCN(CC)CCCCNc1nc2cc(Cl)c(Cl)cc2nc1-c1ccc(-c2cccs2)s1,7.08 µM (active),
CCN(CC)CCOC(=O)C(c1ccccc1)C1CCCCC1 (stereo not given),,-21.8%
CCOc1nc2cccc(C(=O)O)c2n1Cc1ccc(-c2ccccc2-c2nn[nH]n2)cc1,,-8.48%
N#C/C(=C1\SCC(c2ccccc2Cl)S1)n1ccnc1 (stereo not given),,-29.5%
